This is an account of results in PubChem BioAssay (NCI).

Values joined by “and” are separate entries in the source; they are usually repeats but may differ in a detail not shown here. Equal values may be shown once. Compounds without any hit were thinned out: in the full panel of roughly 83,000, 20% have a hit.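 Compound tested at a single concentration for 48 hours in 96-well plates; a percent growth value below 10 was scored as active.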 Where a structure was tested more than once in an assay, its records may differ in their call. Active and inactive are the calls of the source.

The first experiment relates to T-47D breast. The experiment can be described thus: NCI-60 one-dose screen, 48 h (100 = growth as untreated, 0 = no growth, -100 = all killed). The following applies: 10 µM. The protocol:
Growth inhibition of the T-47D human tumor cell line is measured as a screen for anti-cancer activity. Cells are grown in 96 well plates and exposed to the test compound for 48 hours. Compounds are tested at a single concentration, which is 10^-5 M for most compounds. The reported endpoint is percent growth (GI% or GIPRCNT), where numbers from 0 - 100% represent growth inhibition, and numbers from -100% - 0 represent cell death. For example, a value of 40 represents 60% growth inhibition. A value of 0 means no net growth occurred over the course of the experiment. A value of -40 indicates 40% of cells at the beginning of the experiment died by the end of the experiment. A value of -100 means all cells are dead at the end of the experiment.
NCI-60 Human Tumor Cell Lines Screen was performed using the standard one-dose NCI protocol, which is described in more detail at https://dtp.cancer.gov/discovery_development/nci-60/default.htm.
Compounds with GIPRCNT values below 10 were considered active. Activity score was based on GIPRCNT using the following formula: […]
Score is 0 for GIPRCNT values of 100 or above, 50 for GIPRCNT values of 0, and 100 for GIPRCNT values of -100.
On to `CC(C)(C)c1cc(NC(=O)Cc2ccc(-c3cnc4cc(-c5cnn(CCN6CCOCC6)c5)ccc4n3)cc2)no1`, for which the growth is 15.6% (inactive).

The same experiment, now with this note: 10 µM unless noted.
Take `CCCCCCCCCCCCOc1ccccc1C=O`: the growth was 100% (inactive).

In the case of `CO/N=C/C=C\C(=O)N/C=C/C[C@H]1/C=C/[C@H](O)/C=C\C=C\c2cccc(O)c2C(=O)O1`, the growth is 16.4% (inactive) and 17.4% (inactive).

As to `Cn1c(=O)c2[nH]c(CCCCCCCCc3nc4ccccc4[nH]3)nc2n(C)c1=O`, the growth is 46.6% (inactive) and 44% (inactive).

`CC(CN=Cc1ccccc1O)N=Cc1ccccc1O` (stereo unspecified): the growth was 96.9% (inactive) and 94.2% (inactive).

`CCOC(=O)c1c(C)oc(C)c(C(=O)OCC)c1=O`: the growth is 99.1% (inactive) and 87.7% (inactive).

As to `Cc1cc(N=Nc2ccc(C)c(N=Nc3cc(C)c(N)cc3N)c2)c(N)cc1N`, the growth is 77.5% (inactive) and 82.6% (inactive).

Take `Nc1nc2ncc(CNc3ccc(C(=O)N[C@@H](CCc4nn[nH]n4)C(=O)O)cc3)nc2c(=O)[nH]1`: the growth is 103% (inactive) and 95.9% (inactive).

Regarding `Nc1ncnc2c1ncn2C1CC(O)C(CO)O1` (stereo unspecified), the growth was 112% (inactive) and 99.1% (inactive).

For the molecule `OC(CSc1ccccc1)CN1CCN(c2cccc(Cl)c2)CC1` (stereo unspecified), the growth was 90.3% (inactive) and 102% (inactive).

With `CCOC(=O)Nc1nc2ccccc2[nH]1`, the growth was 110% (inactive) and 42.1% (inactive).

For `CCN(CC)CCCC(CNc1ccnc2cc(Cl)ccc12)c1ccc(Cl)cc1` (stereo unspecified), the growth is -41.1% (active) and 114% (inactive).

Consider `CC1(c2ccc3ccccc3c2)CCC(=O)O1` (stereo unspecified), for which the growth is 103% (inactive).

With `O=C(Nc1ccc([N+](=O)[O-])cc1Cl)c1cc(Cl)ccc1O`, the growth is -7.5% (active) and 3.54% (active).

Turning to `C#CCN(C)Cc1ccccc1`, the growth was 96.9% (inactive) and 99.3% (inactive).

For `COC(=O)/C=C/c1cc(O)c2c(c1)C(C(=O)OC)C(c1ccc(O)c(O)c1)O2` (stereo unspecified), the growth was 84.7% (inactive) and 84.1% (inactive).

As for `CC1CCCc2sc3nc(NNC(=O)c4cnccn4)n(-c4ccccc4)c(=O)c3c21` (stereo unspecified), the growth was 10.9% (inactive) and 3.31% (active).

For `C1CCCCNCCC1`, the growth was 101% (inactive).

As for `NC(=O)C1CC2C=CC1C2` (stereo unspecified), the growth is 101% (inactive) and 100% (inactive).

Turning to `O=C1CCN(Cc2ccccc2)C(=S)N1`, the growth is 113% (inactive) and 103% (inactive).

On to `CCCCCn1sc(=O)n(Cc2ccc(CNC(=O)C(C)c3ccc(CC(C)C)cc3)cc2)c1=O` (stereo unspecified), for which the growth was 86.4% (inactive) and -44.8% (active).

Turning to `Cc1ccc(S(=O)(=O)Nc2ccc3cc([N+](=O)[O-])ccc3c2[N+](=O)[O-])cc1`, the growth is 65.1% (inactive) and 98.3% (inactive).

In the case of `CCOC(=O)Nc1ccc2c(c1)/C(=N\NC(N)=S)c1ccccc1-2`, the growth was 26.4% (inactive) and 31.3% (inactive).

On to `O=C(Nc1ccc(Cl)cc1)c1cc2ccccc2cc1O`, for which the growth is 15.9% (inactive) and 15.4% (inactive).

On to `OCc1ccccn1`, for which the growth is 107% (inactive).

As to `CCN(CC)CCCC(C)Nc1cnc(C(=O)Nc2cc(F)cc3cccnc23)cn1` (stereo unspecified), the growth is 14.3% (inactive) and -49.5% (active).

For `COc1ccc(CCN(C)CCCC(C#N)(c2ccc(OC)c(OC)c2)C(C)C)cc1OC` (stereo unspecified), the growth is 98.2% (inactive) and 106% (inactive).

`O=C(O)CSCc1nc2ccccc2[nH]1`: the growth is 104% (inactive).

For the molecule `CCN(CC)CCNc1cc(-c2cccc(OC(F)(F)F)c2)nc2ccc(N3CCCC3)cc12`, the growth is 64.4% (inactive) and -11.2% (active) and 20.9% (inactive).

On to `O=C1OC(Oc2ccc(Br)cc2)(c2ccccc2)c2ccccc21` (stereo unspecified), for which the growth was 73.6% (inactive) and 76.6% (inactive).

In the case of `OC1CCC(Oc2cccc3cnc(Nc4ccc5nc[nH]c5c4)nc23)CC1` (stereo unspecified), the growth is -7.14% (active) and 43.9% (inactive).

In the case of `COc1ccc(/C(C#N)=C/c2ccccn2)cc1`, the growth is 88.7% (inactive) and 115% (inactive).

Turning to `O=C(Nc1cccc(Cl)c1)c1cc2ccccc2cc1O`, the growth is 15.5% (inactive) and 2.04% (active).

On to `Nc1ccc2[nH]c(-c3ccccc3)cc(=O)c2c1`, for which the growth is 78% (inactive).

With `CCN(CC)C(=O)c1cccnc1`, the growth was 114% (inactive).

Regarding `CC(C(=O)O)n1cc(C#N)c(=O)[nH]c1=O` (stereo unspecified), the growth was 108% (inactive) and 101% (inactive).

Regarding `COc1cc(C(=O)N/N=C/c2ccc(N(C)C)cc2)cc(OC)c1OC`, the growth is 63.3% (inactive).

In the case of `O=C(CCc1ccc(O)cc1)N/N=C/c1cc(Br)ccc1O`, the growth is 33.3% (inactive).

With `COc1cc2c(c(OC)c1OC)-c1ccc(OC)c(=O)cc1[C@@H](NC(C)=O)CC2`, the growth was 69.8% (inactive) and 49.2% (inactive) and 70.5% (inactive).

For the molecule `COc1ccc2ccccc2c1/C=N/N1CCCCC1`, the growth is 94.2% (inactive).

Still in this experiment, the particulars now being: 30 µM.
Turning to `CC(C)(C)c1cc(NC(=O)Cc2ccc(-c3cnc4cc(-c5cnn(CCN6CCOCC6)c5)ccc4n3)cc2)no1`, the growth was 25.5% (inactive).
